Source: PubChem BioAssay (Tox21)
Values joined by “and” are separate entries in the source; they are usually repeats but may differ in a detail not shown here. Equal entries are not always repeated. Results filed as inconclusive are left out. Active and inactive are the calls of the source. Calls come from the whole dose curve; as a rule, active = well fitted curve in the direction sought with a large enough effect in the repeat runs; inconclusive = weak or mixed curves; inactive = no such curve, though single readings can be large; an effect the other way counts as inactive or inconclusive.

Columns and labels:
[1] = qHTS RealTime-Glo MT Cell Viability Assay in HepG2 cells - 40 hour (AID 1224870); conditions: RealTime-Glo luminescence; series mostly up to 76.8 µM; note: nearly all actives have a fitted effect of over 50% in size
How it was run: (§1)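 HepG2 cells (600/well) mixed with RealTime-Glo MT reagent, settled 5 h at 37 C/5% CO2 before compound addition. Nonlytic NanoLuc luminescence from viable-cell prosubstrate reduction read repeatedly during 40 h treatment at 37 C.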

[2] = A CellTox Green Cytotoxicity Assay to monitor cytotoxicity in HEK293 cells - 40 hour (AID 1224871); conditions: CellTox Green fluorescence; series mostly up to 35.3 µM; note: nearly all actives have a fitted effect of over 45% in size
How it was run: (§2)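 Homogeneous no-lysis format: HEK293 cell suspension mixed with CellTox Green reagent, seeded, incubated 5 h at 37 C/5% CO2, then dosed by pintool with compound in DMSO.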

[3] = qHTS RealTime-Glo MT Cell Viability Assay in HEK293 cells - 16 hour (AID 1224872); conditions: RealTime-Glo luminescence; series mostly up to 76.8 µM; note: top concentration of the series differs between compounds; nearly all actives have a fitted effect of over 50% in size
How it was run: (§3)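 Tox21 10K qHTS, HEK293, 600 cells/well, RealTime-Glo reagent co-dispensed with cells; 5 h preincubation, compound by pintool, 37 C, luminescence at 0–40 h.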

[4] = qHTS RealTime-Glo MT Cell Viability Assay in HepG2 cells - 8 hour (AID 1224873); conditions: RealTime-Glo luminescence; series mostly up to 76.8 µM; note: nearly all actives have a fitted effect of over 55% in size
How it was run: as §1

[5] = qHTS RealTime-Glo MT Cell Viability Assay in HEK293 cells - 40 hour (AID 1224874); conditions: RealTime-Glo luminescence; max response: active compounds read low; note: nearly all actives have a fitted effect of over 50% in size
How it was run: (§4)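 Measured as luminescence from the same continuously cultured HEK293 wells at successive time points (0, 8, 16, 24, 32, 40 h) after compound addition. Reagent present from seeding; dosing at 5 h; incubation 37 C.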

[6] = A CellTox Green Cytotoxicity Assay to monitor cytotoxicity in HEK293 cells - 24 hour (AID 1224875); conditions: CellTox Green fluorescence; series mostly up to 76.8 µM; note: nearly all actives have a fitted effect of over 45% in size
How it was run: as §2

[7] = A CellTox Green Cytotoxicity Assay to monitor cytotoxicity in HepG2 cells - 16 hour (AID 1224876); conditions: CellTox Green fluorescence; series mostly up to 76.8 µM; note: nearly all actives have a fitted effect of over 45% in size
How it was run: (§5)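 Fluorescent DNA-binding dye, 600 HepG2 cells/well, 5 h preincubation then compound in DMSO; same plates read at 0–40 h, 37 C.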

[8] = qHTS RealTime-Glo MT Cell Viability Assay in HepG2 cells - 32 hour (AID 1224877); conditions: RealTime-Glo luminescence; series mostly up to 76.8 µM; note: nearly all actives have a fitted effect of over 55% in size
How it was run: (§6)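 Cells + NanoLuc/prosubstrate dispensed (600 cells/well) → 5 h at 37 C/5% CO2 → compounds in DMSO transferred → 40 h incubation at 37 C, luminescence read at 0, 8, 16, 24, 32, 40 h.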

[9] = A CellTox Green Cytotoxicity Assay to monitor cytotoxicity in HepG2 cells - 24 hour (AID 1224878); conditions: CellTox Green fluorescence; series mostly up to 76.8 µM; note: nearly all actives have a fitted effect of over 45% in size
How it was run: as §5

[10] = A CellTox Green Cytotoxicity Assay to monitor cytotoxicity in HepG2 cells - 40 hour (AID 1224879); conditions: CellTox Green fluorescence; series mostly up to 76.8 µM; note: nearly all actives have a fitted effect of over 40% in size
How it was run: as §5

[11] = qHTS RealTime-Glo MT Cell Viability Assay in HEK293 cells - 0 hour (AID 1224880); conditions: RealTime-Glo luminescence; series mostly up to 76.8 µM
How it was run: as §4

[12] = A CellTox Green Cytotoxicity Assay to monitor cytotoxicity in HEK293 cells - 32 hour (AID 1224881); conditions: CellTox Green fluorescence; series mostly up to 35.3 µM; note: nearly all actives have a fitted effect of over 40% in size
How it was run: as §2

[13] = A CellTox Green Cytotoxicity Assay to monitor cytotoxicity in HepG2 cells - 0 hour (AID 1224882); conditions: CellTox Green fluorescence; series mostly up to 76.8 µM; note: nearly all actives have a fitted effect of over 35% in size
How it was run: as §5

[14] = A CellTox Green Cytotoxicity Assay to monitor cytotoxicity in HepG2 cells - 32 hour (AID 1224883); conditions: CellTox Green fluorescence; series mostly up to 76.8 µM; note: nearly all actives have a fitted effect of over 50% in size
How it was run: as §5

[15] = A CellTox Green Cytotoxicity Assay to monitor cytotoxicity in HEK293 cells - 8 hour (AID 1224884); conditions: CellTox Green fluorescence; series mostly up to 76.8 µM; note: nearly all actives have a fitted effect of over 35% in size
How it was run: as §2

[16] = qHTS RealTime-Glo MT Cell Viability Assay in HepG2 cells - 16 hour (AID 1224885); conditions: RealTime-Glo luminescence; series mostly up to 76.8 µM; note: nearly all actives have a fitted effect of over 50% in size
How it was run: as §6

[17] = qHTS RealTime-Glo MT Cell Viability Assay in HEK293 cells - 24 hour (AID 1224886); conditions: RealTime-Glo luminescence; series mostly up to 76.8 µM
How it was run: as §3

[18] = qHTS RealTime-Glo MT Cell Viability Assay in HEK293 cells - 8 hour (AID 1224887); conditions: RealTime-Glo luminescence; series mostly up to 76.8 µM
How it was run: as §4

[19] = A CellTox Green Cytotoxicity Assay to monitor cytotoxicity in HEK293 cells - 16 hour (AID 1224888); conditions: CellTox Green fluorescence; series mostly up to 76.8 µM; note: nearly all actives have a fitted effect of over 35% in size
How it was run: as §2

[20] = qHTS RealTime-Glo MT Cell Viability Assay in HepG2 cells - 0 hour (AID 1224889); conditions: RealTime-Glo luminescence; series mostly up to 76.8 µM; note: nearly all actives have a fitted effect of over 50% in size
How it was run: as §6
% is set by controls: 0 for no effect and ±100 for the full control effect.

O=C(O)COc1nn(Cc2ccccc2)c2ccccc12
inactive: Potency [1] | Potency [2] | Potency [3] | Potency [4] | max response [5] 3.59% | Potency [6] | Potency [7] | Potency [8] | Potency [9] | Potency [10] | Potency [11] | Potency [12] | Potency [13] | Potency [14] | Potency [15] | Potency [16] | Potency [17] | Potency [18] | Potency [19] | Potency [20]

CCS(=O)(=O)c1ccc(OC)c(C(=O)OC)c1
inactive: Potency [1] | Potency [2] | Potency [3] | Potency [4] | max response [5] 5.71% | Potency [6] | Potency [7] | Potency [8] | Potency [9] | Potency [10] | Potency [11] | Potency [12] | Potency [13] | Potency [14] | Potency [15] | Potency [16] | Potency [17] | Potency [18] | Potency [19] | Potency [20]

C=CCS(=O)(=O)O
inactive: Potency [1] | Potency [2] | Potency [3] | Potency [4] | max response [5] 0.443% | Potency [6] | Potency [7] | Potency [8] | Potency [9] | Potency [10] | Potency [11] | Potency [12] | Potency [13] | Potency [14] | Potency [15] | Potency [16] | Potency [17] | Potency [18] | Potency [19] | Potency [20]

CCN(Cc1ccncc1)C(=O)C(CO)c1ccccc1 (stereo not given)
inactive: Potency [1] | Potency [2] | Potency [3] | Potency [4] | max response [5] 5.99% | Potency [6] | Potency [7] | Potency [8] | Potency [9] | Potency [10] | Potency [11] | Potency [12] | Potency [13] | Potency [14] | Potency [15] | Potency [16] | Potency [17] | Potency [18] | Potency [19] | Potency [20]

CCCCNC(=O)NCCCC
inactive: Potency [1] | Potency [2] | Potency [3] | Potency [4] | max response [5] -3.77% | Potency [6] | Potency [7] | Potency [8] | Potency [9] | Potency [10] | Potency [11] | Potency [12] | Potency [13] | Potency [14] | Potency [15] | Potency [16] | Potency [17] | Potency [18] | Potency [19] | Potency [20]

CCOC(=O)C(=O)OCC
inactive: Potency [1] | Potency [2] | Potency [3] | Potency [4] | max response [5] 6.27% | Potency [6] | Potency [7] | Potency [8] | Potency [9] | Potency [10] | Potency [11] | Potency [12] | Potency [13] | Potency [14] | Potency [15] | Potency [16] | Potency [17] | Potency [18] | Potency [19] | Potency [20]

CC(=O)OC/C=C(\C)CC/C=C(\C)CCC=C(C)C
inactive: Potency [1] | Potency [2] | Potency [3] | Potency [4] | max response [5] 12.3% and 2.35% | Potency [6] | Potency [7] | Potency [8] | Potency [9] | Potency [10] | Potency [11] | Potency [12] | Potency [13] | Potency [14] | Potency [15] | Potency [16] | Potency [17] | Potency [18] | Potency [19] | Potency [20]

CCOC(=O)Nc1ccc(NCc2ccc(F)cc2)nc1N
inactive: Potency [1] | Potency [2] | Potency [3] | Potency [4] | max response [5] -2.14% | Potency [6] | Potency [7] | Potency [8] | Potency [9] | Potency [10] | Potency [11] | Potency [12] | Potency [13] | Potency [14] | Potency [15] | Potency [16] | Potency [17] | Potency [18] | Potency [19] | Potency [20]

O=S(O)CO
inactive: Potency [1] | Potency [2] | Potency [3] | Potency [4] | max response [5] 10.1% | Potency [6] | Potency [7] | Potency [8] | Potency [9] | Potency [10] | Potency [11] | Potency [12] | Potency [13] | Potency [14] | Potency [15] | Potency [16] | Potency [17] | Potency [18] | Potency [19] | Potency [20]

CCN1CCC[C@H]1CNC(=O)c1cc(S(N)(=O)=O)ccc1OC
inactive: Potency [1] | Potency [2] | Potency [3] | Potency [4] | max response [5] -3.58% | Potency [6] | Potency [7] | Potency [8] | Potency [9] | Potency [10] | Potency [11] | Potency [12] | Potency [13] | Potency [14] | Potency [15] | Potency [16] | Potency [17] | Potency [18] | Potency [19] | Potency [20]

COC(=O)CC(C)=O
inactive: Potency [1] | Potency [2] | Potency [3] | Potency [4] | max response [5] 11.5% | Potency [6] | Potency [7] | Potency [8] | Potency [9] | Potency [10] | Potency [11] | Potency [12] | Potency [13] | Potency [14] | Potency [15] | Potency [16] | Potency [17] | Potency [18] | Potency [19] | Potency [20]

CCCCCCCCS(=O)(=O)Cl
inactive: Potency [1] | Potency [2] | Potency [3] | Potency [4] | max response [5] 19.7% | Potency [6] | Potency [7] | Potency [8] | Potency [9] | Potency [10] | Potency [11] | Potency [12] | Potency [13] | Potency [14] | Potency [15] | Potency [16] | Potency [17] | Potency [18] | Potency [19] | Potency [20]
